{
  "source": "the supplement of paper PMC10338343",
  "note": "± gives the standard deviation.",
  "data": [
    {"system": "MILI (PIWIL2) piRISC loaded with L1MC piRNA (26 nt)", "experiment": "pre-steady-state target cleavage rate (min^-1); guide: L1MC piRNA 5'p-UAACUAAAUACUAUGCAAGCUGUAGG; higher = faster piRNA-guided slicing of the target", "settings": "auxiliary factor: none (no GTSF1)", "in_short": "(§1)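 Reactions were run for 0–8 or 0–960 min at 33 °C in HEPES–potassium acetate buffer, combining 1 nM active affinity-purified piRISC with one synthetic guide, […] transcribed, DNA-blocked target RNA library and, in some cases, 500 nM GTSF1 partner protein. Sequencing of uncleaved targets followed, with normalisation to depth and to weakly complementary targets. Three trials were pooled, k3 was capped at 0.0001 min^-1, and the pre-steady-state cleavage rate was taken from a burst-and-steady-state fit.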", "values": [
      {"sequence": "UCCUCGUACAGCUUGCAUAGUAUAUAGUUA", "pre-steady-state target cleavage rate": "0.00528 ± 0.0018"},
      {"sequence": "UCCUGCUGACAGCUUGCAUAGUAUUUAGUUA", "pre-steady-state target cleavage rate": "0.00993 ± 0.0029"},
      {"sequence": "UCCUGCUACAGCUGCAUAGUAUUUAGUUA", "pre-steady-state target cleavage rate": "0.00665 ± 0.0026"},
      {"sequence": "UCCUCCUACAGCUUGCUUAGUAUUUUGUUA", "pre-steady-state target cleavage rate": "0.0026 ± 0.0026"},
      {"sequence": "UCCUGGAUCAGGUUGCAAAGUAUUUAGUUA", "pre-steady-state target cleavage rate": "0.00902 ± 0.0027"},
      {"sequence": "UCCUGGAUGAGACUUGCAUAGUAUUUAGUUA", "pre-steady-state target cleavage rate": "0.00953 ± 0.0028"},
      {"sequence": "UCCUGGCACAGCUUGCAUAGUAUUUAGUUA", "pre-steady-state target cleavage rate": "0.0117 ± 0.0049"},
      {"sequence": "UCCUCCUACAGGUUGCAUAGUAUUUUGUUA", "pre-steady-state target cleavage rate": "0.00378 ± 0.0021"},
      {"sequence": "UCCUGGUACAGCGUUGCAUAGUAUUUAGUUA", "pre-steady-state target cleavage rate": "0.0109 ± 0.0053"},
      {"sequence": "UCCUGGAUCACCUUGCAUAGUAUUUAGUUA", "pre-steady-state target cleavage rate": "0.00706 ± 0.0023"},
      {"sequence": "UCCUCCUACAGCUUGCAUAGUAUAAUGUUA", "pre-steady-state target cleavage rate": "0.00294 ± 0.0027"},
      {"sequence": "UCCUGCUACAGCUUGCAUAGUAUUAAGUUA", "pre-steady-state target cleavage rate": "0.0047 ± 0.0024"},
      {"sequence": "UCCUCCUAUCAGCUUGCAUAGUAUUUAGUUA", "pre-steady-state target cleavage rate": "0.00786 ± 0.0023"},
      {"sequence": "UCCUGCUACACCUAGCAUAGUAUUUAGUUA", "pre-steady-state target cleavage rate": "0.00758 ± 0.0022"},
      {"sequence": "UCCUCACUACAGCUUGCAUAGUAUUUAGUUA", "pre-steady-state target cleavage rate": "0.00971 ± 0.0027"},
      {"sequence": "UCCUGGUACAGCUACCAUAGUAUUUAGUUA", "pre-steady-state target cleavage rate": "0.00616 ± 0.0022"},
      {"sequence": "UCCUGGUACACCUAGCAUAGUAUUUAGUUA", "pre-steady-state target cleavage rate": "0.00696 ± 0.0032"},
      {"sequence": "UCCUGGAUGUCCUUGCAUAGUAUUUAGUAA", "pre-steady-state target cleavage rate": "0.00376 ± 0.0019"},
      {"sequence": "UCCUGGAUCAAGCUUGCAUAGUAUUUAGUUA", "pre-steady-state target cleavage rate": "0.0103 ± 0.0028"},
      {"sequence": "UCCUGGAACAGCUUGCAUAGUAUUUAGUGUA", "pre-steady-state target cleavage rate": "0.00523 ± 0.0026"},
      {"sequence": "UCCUCAUACAGCUUGCAUAGUAUUUAGUUA", "pre-steady-state target cleavage rate": "0.0105 ± 0.0029"},
      {"sequence": "UCCUGGAUCAGCUUGCAAACUAUUUAGUUA", "pre-steady-state target cleavage rate": "0.00375 ± 0.0019"},
      {"sequence": "UCCUGCAACAGCAUGCAUAGUAUUUAGUUA", "pre-steady-state target cleavage rate": "0.00926 ± 0.0035"},
      {"sequence": "UCCUGGAACAGCUUACAUAGUAUUUAGUUA", "pre-steady-state target cleavage rate": "0.00953 ± 0.0027"},
      {"sequence": "UCCUGCUAUCAGCUUGCAUAGUAUUUAGUUA", "pre-steady-state target cleavage rate": "0.00819 ± 0.0029"},
      {"sequence": "UCCUGGAUCAGCUUGCAAAGUAUUUAGAUA", "pre-steady-state target cleavage rate": "0.00353 ± 0.0024"},
      {"sequence": "UCCUGGAUGAGCUUGCAUAGUAUUUAGUUU [g2:g21:cont:t1U]", "pre-steady-state target cleavage rate": "0.0146 ± 0.0035"},
      {"sequence": "UCCUCCUACAUGCUUGCAUAGUAUUUAGUUA", "pre-steady-state target cleavage rate": "0.0058 ± 0.002"},
      {"sequence": "UCCUCCUACACCUUGGAUAGUAUUUAGUUA", "pre-steady-state target cleavage rate": "0.00508 ± 0.0023"},
      {"sequence": "UCCUCCUACAGCUUGCAUAGUAAUUUAGUUA", "pre-steady-state target cleavage rate": "0.00674 ± 0.0025"},
      {"sequence": "UCCUGCUACAGGUUGCAUAGUAAUUAGUUA", "pre-steady-state target cleavage rate": "0.00697 ± 0.0026"},
      {"sequence": "UCCUGGUACAGCAUGCAUAGUAUUUAGUUA", "pre-steady-state target cleavage rate": "0.0158 ± 0.004"},
      {"sequence": "UCCUCCUACAGCAUGCAUAGUAAUUAGUUA", "pre-steady-state target cleavage rate": "0.00544 ± 0.0019"},
      {"sequence": "UCCUGGUACAGCUUGCAAAGUAUUUAGUUA", "pre-steady-state target cleavage rate": "0.00987 ± 0.0024"},
      {"sequence": "UCCUGGAACAGCUUGCAUAGUAUUUAGUUG [g2:g23:cont:t1G]", "pre-steady-state target cleavage rate": "0.00663 ± 0.0021"},
      {"sequence": "UCCUGGAUCAGCUAGCAUAGUAAUUAGUUA", "pre-steady-state target cleavage rate": "0.00502 ± 0.0022"},
      {"sequence": "UCCUGGUACAGCCUGCAUAGUAUUUAGUUA", "pre-steady-state target cleavage rate": "0.0143 ± 0.004"},
      {"sequence": "UCCUGGAACAGCUUGCAUGUAUUUAGUUA", "pre-steady-state target cleavage rate": "0.00308 ± 0.0027"},
      {"sequence": "UCCUGGAUGAGCUUGCAUAGUAAUUAGUUA", "pre-steady-state target cleavage rate": "0.00598 ± 0.0024"},
      {"sequence": "UCCUGGAAGAGCUUGCAUAGUAAUUAGUUA", "pre-steady-state target cleavage rate": "0.00468 ± 0.0028"}
    ]},
    {"system": "EfPiwi piRISC loaded with L1MC piRNA (26 nt)", "experiment": "pre-steady-state target cleavage rate (min^-1); auxiliary factor: 500 nM Ephydatia muelleri Gtsf1; guide: L1MC piRNA 5'p-UAACUAAAUACUAUGCAAGCUGUAGG; MIWI and MILI are mouse PIWI proteins and EfPiwi is from a freshwater sponge; tags in brackets are library labels; higher = faster piRNA-guided slicing of the target", "settings": "not given", "in_short": "as §1", "values": [
      {"sequence": "UCCUCGUACAGCUUGCAUAGUAUAUAGUUA", "pre-steady-state target cleavage rate": "0.0103 ± 0.0042"},
      {"sequence": "UCCUGCUGACAGCUUGCAUAGUAUUUAGUUA", "pre-steady-state target cleavage rate": "0.0486 ± 0.013"},
      {"sequence": "UCCUGCUACAGCUGCAUAGUAUUUAGUUA", "pre-steady-state target cleavage rate": "0.0102 ± 0.0026"},
      {"sequence": "UCCUCCUACAGCUUGCUUAGUAUUUUGUUA", "pre-steady-state target cleavage rate": "0.00532 ± 0.0028"},
      {"sequence": "UCCUGGAUCAGGUUGCAAAGUAUUUAGUUA", "pre-steady-state target cleavage rate": "0.0172 ± 0.0054"},
      {"sequence": "UCCUGGAUGAGACUUGCAUAGUAUUUAGUUA", "pre-steady-state target cleavage rate": "0.00434 ± 0.003"},
      {"sequence": "UCCUGGCACAGCUUGCAUAGUAUUUAGUUA", "pre-steady-state target cleavage rate": "0.0252 ± 0.0092"},
      {"sequence": "UCCUCCUACAGGUUGCAUAGUAUUUUGUUA", "pre-steady-state target cleavage rate": "0.00418 ± 0.0015"},
      {"sequence": "UCCUGGUACAGCGUUGCAUAGUAUUUAGUUA", "pre-steady-state target cleavage rate": "0.00749 ± 0.0028"},
      {"sequence": "UCCUGGAUCACCUUGCAUAGUAUUUAGUUA", "pre-steady-state target cleavage rate": "0.018 ± 0.0063"},
      {"sequence": "UCCUCCUACAGCUUGCAUAGUAUAAUGUUA", "pre-steady-state target cleavage rate": "0.00388 ± 0.0022"},
      {"sequence": "UCCUGCUACAGCUUGCAUAGUAUUAAGUUA", "pre-steady-state target cleavage rate": "0.0064 ± 0.0019"},
      {"sequence": "UCCUCCUAUCAGCUUGCAUAGUAUUUAGUUA", "pre-steady-state target cleavage rate": "0.0677 ± 0.018"},
      {"sequence": "UCCUGCUACACCUAGCAUAGUAUUUAGUUA", "pre-steady-state target cleavage rate": "0.0171 ± 0.0054"},
      {"sequence": "UCCUCACUACAGCUUGCAUAGUAUUUAGUUA", "pre-steady-state target cleavage rate": "0.0191 ± 0.0067"},
      {"sequence": "UCCUGGUACAGCUACCAUAGUAUUUAGUUA", "pre-steady-state target cleavage rate": "0.00432 ± 0.0019"},
      {"sequence": "UCCUGGUACACCUAGCAUAGUAUUUAGUUA", "pre-steady-state target cleavage rate": "0.00319 ± 0.0029"},
      {"sequence": "UCCUGGAUGUCCUUGCAUAGUAUUUAGUAA", "pre-steady-state target cleavage rate": "0.00321 ± 0.0025"},
      {"sequence": "UCCUGGAUCAAGCUUGCAUAGUAUUUAGUUA", "pre-steady-state target cleavage rate": "0.0542 ± 0.012"},
      {"sequence": "UCCUGGAACAGCUUGCAUAGUAUUUAGUGUA", "pre-steady-state target cleavage rate": "0.00557 ± 0.0021"},
      {"sequence": "UCCUCAUACAGCUUGCAUAGUAUUUAGUUA", "pre-steady-state target cleavage rate": "0.234 ± 0.064"},
      {"sequence": "UCCUGGAUCAGCUUGCAAACUAUUUAGUUA", "pre-steady-state target cleavage rate": "0.00476 ± 0.003"},
      {"sequence": "UCCUGCAACAGCAUGCAUAGUAUUUAGUUA", "pre-steady-state target cleavage rate": "0.0232 ± 0.0055"},
      {"sequence": "UCCUGGAACAGCUUACAUAGUAUUUAGUUA", "pre-steady-state target cleavage rate": "0.0502 ± 0.012"},
      {"sequence": "UCCUGCUAUCAGCUUGCAUAGUAUUUAGUUA", "pre-steady-state target cleavage rate": "0.0613 ± 0.015"},
      {"sequence": "UCCUGGAUCAGCUUGCAAAGUAUUUAGAUA", "pre-steady-state target cleavage rate": "0.00558 ± 0.0029"},
      {"sequence": "UCCUGGAUGAGCUUGCAUAGUAUUUAGUUU [g2:g21:cont:t1U]", "pre-steady-state target cleavage rate": "0.0356 ± 0.0098"},
      {"sequence": "UCCUCCUACAUGCUUGCAUAGUAUUUAGUUA", "pre-steady-state target cleavage rate": "0.00449 ± 0.0018"},
      {"sequence": "UCCUCCUACACCUUGGAUAGUAUUUAGUUA", "pre-steady-state target cleavage rate": "0.00658 ± 0.0029"},
      {"sequence": "UCCUCCUACAGCUUGCAUAGUAAUUUAGUUA", "pre-steady-state target cleavage rate": "0.00821 ± 0.0033"},
      {"sequence": "UCCUGCUACAGGUUGCAUAGUAAUUAGUUA", "pre-steady-state target cleavage rate": "0.00595 ± 0.0019"},
      {"sequence": "UCCUGGUACAGCAUGCAUAGUAUUUAGUUA", "pre-steady-state target cleavage rate": "0.0111 ± 0.0041"},
      {"sequence": "UCCUCCUACAGCAUGCAUAGUAAUUAGUUA", "pre-steady-state target cleavage rate": "0.0115 ± 0.0038"},
      {"sequence": "UCCUGGUACAGCUUGCAAAGUAUUUAGUUA", "pre-steady-state target cleavage rate": "0.0101 ± 0.0035"},
      {"sequence": "UCCUGGAACAGCUUGCAUAGUAUUUAGUUG [g2:g23:cont:t1G]", "pre-steady-state target cleavage rate": "0.0115 ± 0.0034"},
      {"sequence": "UCCUGGAUCAGCUAGCAUAGUAAUUAGUUA", "pre-steady-state target cleavage rate": "0.00458 ± 0.0024"},
      {"sequence": "UCCUGGUACAGCCUGCAUAGUAUUUAGUUA", "pre-steady-state target cleavage rate": "0.00984 ± 0.0036"},
      {"sequence": "UCCUGGAACAGCUUGCAUGUAUUUAGUUA", "pre-steady-state target cleavage rate": "0.00314 ± 0.0027"},
      {"sequence": "UCCUGGAUGAGCUUGCAUAGUAAUUAGUUA", "pre-steady-state target cleavage rate": "0.0154 ± 0.0044"},
      {"sequence": "UCCUGGAAGAGCUUGCAUAGUAAUUAGUUA", "pre-steady-state target cleavage rate": "0.00806 ± 0.0027"}
    ]}
  ]
}
